PNC assembly inh: perinucleolar compartment assembly inhibition; activity change (PNC), negative = inhibition, % at 10 µM; 140,000 tested, 3.1% active; PC3M PTB-GFP, PNC prevalence imaging, 16 h; hits give low values; AID 2417;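 active = readout at or below -70, meaning at least 70% loss of cells showing the perinucleolar compartment, a nuclear body marking cancer cells; inconclusive = readout between -30 and a set limit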;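 also: plate controls were DMSO wells for no effect and camptothecin positive control wells for full effect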
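PC3M cells stably expressing PTB-GFP, 750–1000 cells/well, treated 16 h at 37 °C with compound (23 nl of library stock), in duplicate. After paraformaldehyde fixation and Hoechst stain, imaged at 20x; PNC prevalence scored by image analysis.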
HPGD block: HPGD (human) dehydrogenase inhibition; AID 894; 150,000 tested, 4.3% active; P15428; purified HPGD, NADH fluorescence kinetic, PGE2 substrate; Potency, µM, inactives show at the highest dose activity change, negative = inhibition, most hits filed as inhibitors; also: potency is read from the fitted curve at half-maximal effect
Target sequence (P15428 whole entry, looked up): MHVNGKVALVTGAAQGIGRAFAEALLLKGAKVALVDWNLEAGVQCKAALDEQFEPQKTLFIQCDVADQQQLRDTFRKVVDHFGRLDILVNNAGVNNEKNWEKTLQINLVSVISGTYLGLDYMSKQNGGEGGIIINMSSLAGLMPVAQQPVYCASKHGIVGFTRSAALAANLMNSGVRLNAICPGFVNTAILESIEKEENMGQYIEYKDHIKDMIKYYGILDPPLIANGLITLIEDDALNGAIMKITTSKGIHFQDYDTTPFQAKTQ
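20 nM HPGD preincubated 15 min at room temperature with compound in 50 mM Tris-HCl pH 8, 0.01% Tween 20. Started with 1 mM NAD+ and 30 uM prostaglandin E2; NADH fluorescence (360/450 nm) read 5 times over 30-s intervals, last minus first.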
ALDH1A1 block: blocks purified human ALDH1A1 activity. 220,000 tested, 7.3% active. Potency, µM (highest dose often 75.3 µM), for inactives: top-dose activity, negative = inhibition, most hits filed as inhibitors. Purified ALDH1A1, NADH fluorescence, propionaldehyde substrate. AID 1030;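 also: potency is read from the fitted curve at half-maximal effect; plate controls were no enzyme wells and a reference inhibitor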
KDM4E inh: JMJD2E (human) inhibition; JMJD2E catalytic domain, FDH-coupled NADH fluorescence (FDH is formaldehyde dehydrogenase); Potency, µM (series often up to 57.1 µM), without a hit: top-dose activity change, negative = inhibition, most hits filed as inhibitors; 230,000 tested, 1.6% active; AID 2147;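 also: potency is read from the fitted curve at half-maximal effect; 0% = wells with enzyme and -100% = buffer wells without enzyme; nearly all actives have a fitted effect of over 50% in size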
Target sequence (B2RXH2 1-337 limits assumed): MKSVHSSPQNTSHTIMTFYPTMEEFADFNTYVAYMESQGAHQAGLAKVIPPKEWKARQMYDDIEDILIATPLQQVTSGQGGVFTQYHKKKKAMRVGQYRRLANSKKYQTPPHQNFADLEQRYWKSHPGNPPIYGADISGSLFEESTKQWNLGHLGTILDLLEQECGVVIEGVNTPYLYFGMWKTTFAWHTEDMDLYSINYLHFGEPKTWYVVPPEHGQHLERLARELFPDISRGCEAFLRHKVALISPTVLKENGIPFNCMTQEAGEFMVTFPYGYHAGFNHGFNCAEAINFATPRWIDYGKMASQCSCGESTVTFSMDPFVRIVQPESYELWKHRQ
* = called active by the depositor; ? = inconclusive; . = no result given; [ ] = remark or other dose. Hits are enriched below; roughly 11% of the tested compounds scored in any of these assays. Unless noted, calls follow the shape of the dose curve; as a rule, active = well fitted inhibition curve with a large enough effect (not every such curve was filed as active); inconclusive = small, poorly fitted or top-dose-only effect, or another doubt; inactive = no such curve, though single readings can be large or run the other way. Unless noted, % is scaled to controls: 0 for no effect and ±100 for the full control effect.

SMILES	PNC assembly inh	HPGD block	ALDH1A1 block	KDM4E inh
Cn1cccc1C(=O)N1CCC2(CCN(Cc3ccccc3)CC2)CC1	.	-1%	1%	.
CC[C@]1(c2ccccc2)NC(=O)N(C)C1=O	.	2%	5%[20.9 µM]	2%[25.5 µM]
O=C(CN1CCN(c2ccc(O)cc2)CC1)Nc1cc(S(=O)(=O)N2CCCCC2)ccc1Cl	.	.	24µM*	-10%
N#C/C(=C\c1cccc(NC(=O)c2ccccc2Cl)c1)C(=O)NCCc1ccccc1	-17	?	25µM*	?
CC[n+]1ccc2cc(OC)c(OC)cc2c1Cc1ccc(OC)c(OC)c1	.	.	-2%	25µM*
CCOC(=O)N/N=C/c1ccccc1-c1cc(OC)ccc1OC	.	-7%	11%	-6%
Cc1ccc(Nc2ccc(C(N)=O)cc2[N+](=O)[O-])cc1C	67	-21%	?	9%
O=C(O)[C@@H]1[C@@H](C(=O)NCc2ccccn2)[C@@H]2C=C[C@@H]1O2	.	-6%	-9%[13.5 µM]	.
Cc1ncoc1C(=O)Nc1ccc2c(c1)OCCO2	?	-3%	10%	8%
CCc1sc(C(=O)Nc2cc(Cl)ccc2N2CCCCC2)cc1C	65	?	?	?
CCOC(=O)c1c(C)[nH]c(C)c1C(=O)CSc1nnc(-c2ccncc2)n1Cc1ccccc1	-10	-19%	-1%	3%
O=C(CCCCCNC(=S)Nc1ccc(Cl)cc1)C[N+](=O)[O-]	.	.	10µM*	2%
N#C/C(=C\c1ccc(N2CCCCC2)o1)C(N)=O	.	.	-11%	-20%
O=C(CSC1=NC(=O)C(Cc2ccccc2)C(=O)N1)Nc1ncc(Br)cc1Br (centres undefined)	.	.	40µM*	1%
COC(=O)c1sccc1N/C=C(\C#N)S(=O)(=O)C(C)(C)C	.	.	?	2%
C=CCNC(=S)NNC(=O)c1ccc(OC(C)C)cc1	-91*	-16%	?	-8%
Oc1ccc(/C=N/Nc2cccc3cccnc23)c(O)c1	-11	16µM*	?	-23%
O=C(Cc1csc(N2CCOCC2)n1)N/N=C/c1ccc(O)c(O)c1O	.	.	7.5µM*	8.9µM*
O=C(Cc1ccccc1)N/N=C/c1cccs1	22	-12%	-1%	7%
CCOC(=O)CC1C(=O)NCCN1S(=O)(=O)c1ccc(Cl)cc1 (centres undefined)	44	-15%	?	7%
Cn1cc(/C=N/NC(=O)COc2ccccc2[N+](=O)[O-])c2ccccc21	?	-8%	-19%	-1%
Cc1cccc(NC(=S)N2CCOCC2)c1C	-28	-4%	-2%	-8%
CC(=O)c1cccc(NC(=O)Cc2ccc3c(c2)CCCC3)c1	-9	25µM*	13µM*	1%
CC1CCCN(C(=O)CCc2ccccc2)C1 (centres undefined)	-97*	4.5µM*	-13%	-7%
CC1CCCN(c2ccc(C(=O)NCc3cccs3)cn2)C1 (centres undefined)	?	28µM*	?	-21%
SMILES	PNC assembly inh	HPGD block	ALDH1A1 block	KDM4E inh
Cc1ccc(S(=O)(=O)/N=C(/c2ccc(F)cc2)N2CCCCC2)cc1	?	-9%	25µM*	-3%
S=c1[nH]nc(-c2cccnc2)n1/N=C/C=C/c1ccccc1	?	13µM*	-16%	?
CCn1c(SCC(=O)N2CCCc3ccccc32)nnc1-c1cccs1	?	-2%	-8%	-3%
Cn1c(=O)c2c(-c3ccccc3)n(Cc3ccccn3)cc2n(C)c1=O	39	-10%	?	?
COc1ccc(C(=O)N2CCC3(CCCN(c4ccncc4)C3)CC2)cc1	.	-15%	12%	.
CC(C)OCCCNC(=O)CNC(=O)c1ccc(Cl)c(Cl)c1	.	.	5%	0%
O=C(NC(=S)Nc1nc2ccccc2s1)c1cccs1	-100*	-18%	3.5µM*	-1%
CCC(=O)OC1C2CC3=C4CC(=O)OC(c5ccoc5)[C@]4(C)CCC3[C@@](C)(C2=O)C(CC(=O)OC)C1(C)C (some centres undefined)	.	-8%	8%	0%
Cc1ccnc(NC(=O)c2cc(-n3cnnc3)ccc2Cl)c1	-100*	-9%	-1%	-12%
O=C(CSc1nnnn1C1CCCC1)NCc1ccc2c(c1)OCO2	?	1%	20µM*	9%
C=CCn1c(O)c(N=Nc2ccccc2C)c2ccccc21	.	.	2.8µM*	-19%
Cc1cccc(Cc2c(C)nc3nc(SCC(=O)NCc4ccco4)nn3c2C)c1	20	16µM*	25µM*	-2%
CN(C)c1ccc(N2C(=O)CSC2=S)cc1	-9	-16%	2.2µM*	6.3µM*
CCOC(=O)C1=C(C)Nc2ncnn2C1c1ccc(N(C)C)cc1 (centres undefined)	14	.	18µM*	-1%
C=CCOC(=O)/C=C/C(=O)NC(N)=O	.	.	.	3%
CC(=O)SC1CC2=CC(=O)CC[C@]2(C)C2CC[C@@]3(C)[C@@H](CC[C@@]34CCC(=O)O4)C12 (some centres undefined)	.	-3%	-1%	1%
COc1ccc(-c2nc(CSCC(=O)N3CCN(C(=O)c4ccco4)CC3)c(C)o2)cc1OC	?	-16%	20µM*	?
COc1ccc(-n2nnnc2S(=O)(=O)CC(=O)N2CCCCC2)cc1	-21	14µM*	6.3µM*	-7%
COc1ccc(CN=C2NN=C(c3ccccc3)CS2)cc1	.	.	4.5µM*	?
CCCCOC(=O)Cn1c(=O)c2c(nc3n2CCCCN3c2ccc(C)cc2)n(C)c1=O	-127*	-15%	?	?
Cc1nnc(SCC(=O)Nc2ccc3c(c2)OCO3)[nH]c1=O	.	.	0%	-9%
O=C(CSc1nc2ccccc2nc1SCC(=O)N1CCCCC1)N1CCCCC1	-20	2.5µM*	10%	1%
COc1ccnc(N=CNOCc2cccc(C(F)(F)F)c2)c1C#N	.	.	?	6%
CCC(=O)Nc1cccc(C(=O)c2ccc(C)c(C)c2)c1	.	.	?	-3%
CCOC(=O)N1CCC(N2Cc3cccc(C(=O)Nc4ccc(F)cc4)c3C2=O)CC1	41	-14%	6%	5%
SMILES	PNC assembly inh	HPGD block	ALDH1A1 block	KDM4E inh
COc1cc(-c2nnc(SCc3c(F)cccc3Cl)o2)cc(OC)c1OC	?	?	4.5µM*	-3%
Cc1ccc(-c2ccc(/C=N/O)o2)cc1[N+](=O)[O-]	.	.	3.2µM*	-6%
COc1ccccc1N1CCN(/N=C/c2cc([N+](=O)[O-])ccc2Cl)CC1	.	.	22µM*	-2%
CCOC(=O)CN1C(=O)N[C@@H](c2cccc(C(F)(F)F)c2)[C@H](C(=O)OC)[C@H]1C	.	-3%	6%[13.5 µM]	4%[11.4 µM]
CCN1C(=O)C(O)(C2COC(C)(C)CC2=O)c2cc(Br)ccc21 (centres undefined)	?	-13%	8.9µM*	2%
COCC(=O)N1CCC[C@@]2(CCN(c3ccccc3)C2)C1	.	-9%	-9%	.
CS(=O)(=O)NCC(c1cccnc1)N1CCN(c2ccccc2F)CC1 (centres undefined)	.	.	.	3%
C#CCn1c(=NC(=O)c2cc(-c3cccs3)nc3ccccc23)sc2cc(S(N)(=O)=O)ccc21	?	-25%	?	?
COc1ccc(OC)c(NC(=O)CSCC(=O)O)c1	55	-14%	20µM*	-26%
